# Screening results from PubChem BioAssay.
# SENP7 block – inhibitors of human SENP7 protease. recombinant SENP7, Z-RLRGG-aminoluciferin luminescence, 40 min. AID 434973. actives 1.5% (n = 330,000). Q9BQF6. inhibition, % at 5 µM;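 active means inhibition above about 50% at the single test dose, limit read from the data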;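 further: plate controls were DMSO with enzyme for no effect and no enzyme buffer wells for full effect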
# SENP8 block-1 – inhibitors of human SENP8 protease | purified SENP8, Z-RLRGG-aminoluciferin cleavage, luminescence | inhibition, % at 10 µM | actives 1.2% (n = 330,000) | AID 2540; in the data active means inhibition above about 50%
# Target sequence (Q96LD8 whole entry, looked up): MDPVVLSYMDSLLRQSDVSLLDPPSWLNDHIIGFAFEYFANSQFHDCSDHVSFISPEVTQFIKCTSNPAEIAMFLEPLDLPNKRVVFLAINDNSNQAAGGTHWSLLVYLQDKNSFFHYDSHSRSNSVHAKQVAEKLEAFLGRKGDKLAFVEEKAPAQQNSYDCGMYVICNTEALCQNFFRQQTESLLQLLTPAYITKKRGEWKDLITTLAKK
# SENP6 block – blocks the human protease SENP6; actives 1.8% (n = 330,000); Recombinant SENP6 catalytic domain, aminoluciferin luminescence; Q9GZR1; inhibition, % at 10 µM; AID 2599;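 active means inhibition above about 50% at the single tested dose, limit read from the data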;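 further: plate controls were DMSO wells with enzyme for no effect and DMSO wells lacking enzyme for full effect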
# Platelet DG rel – modulates dense granule release in human platelets. inhibition, %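 (compounds screened at 7.5 µM in platelet-rich plasma)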. actives 0.22% (n = 300,000). human platelet-rich plasma, SFLLRN dense granule ATP release, luminescence;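 active means mean replicate score, as percent of positive control, at or above 50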
# SENP8 block-2 – SENP8 (human) protease inhibition. AID 602440. Q96LD8. recombinant SENP8, Nedd8 substrate fluorescence. actives 0.64% (n = 360,000). inhibition, % at 20 µM; in the data active means inhibition mostly above about 40%, no sharp cut-off; inactive means mostly below about 27%
# SENP8 confirm – human SENP8 inhibition, confirmed. Recombinant SENP8, Z-RLRGG-aminoluciferin luminescence, 60 min. actives 40% (n = 6,200). shares compounds with SENP7 block. inhibition, % at 12.5 µM;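 active means mean inhibition across replicates above about 50%, limit read from the data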
# SENP6 conf – confirmation of human SENP6 protease inhibitors. shares compounds with SENP7 block. recombinant SENP6, Z-RLRGG-aminoluciferin luminescence. inhibition, % at 12.5 µM. actives 58% (n = 6,200). AID 488915
# SENP7 conf – confirmation of human SENP7 protease inhibitors; shares compounds with SENP7 block; recombinant SENP7, Z-RLRGG-aminoluciferin luminescence, 40 min; inhibition, % at 12.5 µM; actives 69% (n = 6,200)
# Casp3 select – caspase-3 inhibition (SENP selectivity assay); shares compounds with SENP7 block; purified caspase-3, Z-DEVD-aminoluciferin luminescence, 60 min; inhibition, % at 12.5 µM; actives 60% (n = 6,200); AID 488918;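 active means mean inhibition above about 50%, limit read from the data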;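 further: plate controls were enzyme with DMSO for no effect and wells without caspase-3 for full effect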
# Target sequence (P42574 28-227 limits assumed): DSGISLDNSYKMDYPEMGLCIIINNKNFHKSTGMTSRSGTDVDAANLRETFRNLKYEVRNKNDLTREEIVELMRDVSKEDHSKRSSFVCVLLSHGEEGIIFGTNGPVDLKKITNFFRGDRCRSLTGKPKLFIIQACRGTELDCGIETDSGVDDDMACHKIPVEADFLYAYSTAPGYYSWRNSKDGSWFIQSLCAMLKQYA
# SENP luc ctr – counter-screen for SENP inhibitors: luminescence interference; actives 39% (n = 6,200); inhibition, % at 12.5 µM; Pre-incubated SENP8/Z-RLRGG-aminoluciferin, luciferase luminescence interference; shares compounds with SENP7 block;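 active means mean inhibition above about 50% when retested at one dose, limit read from the data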;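 further: plate controls were DMSO wells with completed reaction for no effect and substrate without enzyme for full effect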
# Numbers without * were called inactive; / = no result shown. Hits are enriched below; roughly 2.4% of the tested compounds scored in any of these assays.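 How the source made its calls, unless noted: active means mean inhibition above about 50% in the one-dose retest (limit read from the data); inactive means the rest.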
SMILES,SENP7 block,SENP8 block-1,SENP6 block,Platelet DG rel,SENP8 block-2,SENP8 confirm,SENP6 conf,SENP7 conf,Casp3 select,SENP luc ctr
CCOC(=O)c1ccc(-c2ccc(CO)o2)cc1,55*,29,65*,1,-272,60*,57*,86*,73*,64*
O=c1oc2ccccc2c(NC(c2ccccc2)c2ccccc2)c1[N+](=O)[O-],-11,-11,-20,-2,13,/,/,/,/,/
O=C1OC(Nc2ccc3ncccc3c2)c2ccccc21 (centres undefined),-16,39,72*,-13,-210,4,1,1,2,0
CC(=O)NC1C(OCc2ccccc2)OC2COC(c3ccccc3)OC2C1OCC(=O)O (centres undefined),-7,-11,2,3,12,/,/,/,/,/
O=C(Nc1c2c(nn1-c1ccc([N+](=O)[O-])cc1)CS(=O)(=O)C2)c1ccccc1F,0,2,-9,8,13,/,/,/,/,/
CCOC(=O)Cc1csc(NC(=O)c2ccoc2C)n1,89*,74*,88*,-10,-6,84*,84*,94*,93*,83*
CC(C)(C)n1nc2c(c1NC(=O)c1cccc(Cl)c1)CS(=O)(=O)C2,6,2,-10,-45,14,/,/,/,/,/
Cc1nc(NC(=S)NC(=O)c2ccco2)sc1C(=O)N(C)C,-1,7,-7,11,11,/,/,/,/,/
CN(C(=O)c1ccc2c(c1)OCO2)C1(C)CCS(=O)(=O)C1 (centres undefined),1,-2,-12,-1,14,/,/,/,/,/
COc1ccccc1/C=C/C(=O)Nc1cccnc1,6,9,23,4,-16,/,/,/,/,/
Nc1nc(-c2ccc(-c3ccccc3)cc2)cs1,73*,68*,-16,11,-418,11,82*,97*,55*,28
COC(=O)c1sc(NC(=S)NC(=O)c2cccc(C)c2)nc1C,3,10,37,-3,21,/,/,/,/,/
COC(=O)N=Nc1c(O)n(Cc2ccccc2)c2ccccc12,1,-5,-8,-4,25,/,/,/,/,/
O=C(O)c1ccc(COc2ccccc2[N+](=O)[O-])o1,30,15,57*,1,15,46,35,71*,11,50*
COC(=O)c1c(-c2ccc(F)cc2)csc1NC(=O)c1ccco1,-4,-11,-3,12,-496,/,/,/,/,/
CC1(C)Cc2c(sc(NC(=O)C(=O)NCC3CCCO3)c2C(N)=O)CO1 (centres undefined),3,1,17,4,4,/,/,/,/,/
Oc1ccccc1C=NCCCCCCN=Cc1ccccc1O,-3,59*,69*,1,9,15,30,38,31,10
Cc1cccc(OCc2nnc(SCC(=O)N(C)C3CCCCC3)o2)c1,4,-7,-7,/,10,/,/,/,/,/
Oc1[nH]c2ccccc2c1N=Nc1ccc(F)cc1,89*,69*,78*,7,23,-18,64*,67*,26,-6
Cc1ccc(-c2nc3sc4c(c3c(=O)n2N)CCCC4)cc1,54*,36,72*,-9,-30,9,66*,88*,41,17
Cc1cccc(N/C=C/C(=O)c2ccc(Cl)cc2)c1,89*,66*,73*,5,-146,18,20,22,46,7
COc1cccc(NC(=O)c2ccc3c(c2)OCCO3)c1,97*,94*,94*,52*,11,97*,98*,102*,97*,96*
Cn1c(=O)n(C)c2cc(S(=O)(=O)Nc3cc(Cl)ccc3O)ccc21,7,6,9,-4,-4,/,/,/,/,/
COc1cc(-c2nnc(-c3ccccc3)o2)cc(OC)c1OC,1,4,-1,-3,-494,/,/,/,/,/
COc1cccc(OC)c1C(=O)Nc1nc2cc3c(cc2s1)OCO3,1,-8,-4,-9,-130,/,/,/,/,/
